Reference: PubChem BioAssay (Tox21)
Records with an inconclusive call do not appear. Active and inactive are the calls of the source. Unless noted, calls come from the whole dose curve; as a rule, active = well fitted curve in the direction sought with a large enough effect in the repeat runs; inconclusive = weak or mixed curves; inactive = no such curve, though single readings can be large; an effect the other way counts as inactive or inconclusive.

Columns and labels:
[1] = qHTS assay to identify small molecule agonists of the sonic hedgehog signaling (Shh) pathway - cell viability counter screen (AID 1259366); note: nearly all actives have a fitted effect of over 50% in size
In short: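 Cytotoxicity counter screen run in the same wells as the Shh reporter assay. NIH/3T3 cells carrying a Gli1 response element–driven luciferase were treated with DMSO-dissolved compounds for 24hr, and live-cell protease activity was measured with CellTiter-Fluor.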

[2] = qHTS assay to identify small molecule antagonists of the sonic hedgehog signaling (Shh) pathway - cell viability counter screen (AID 1259367); note: nearly all actives have a fitted effect of over 55% in size
In short: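 Cells: 3T3 Gli1-Luc, 2,000/well, 4 hr pre-incubation. Compounds in DMSO, then conditioned medium. Incubation 24 hr, 37C, 5% CO2. CellTiter-Fluor at 23 hr, 1 hr, fluorescence.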

[3] = qHTS assay to identify small molecule agonists of the sonic hedgehog signaling (Shh) pathway (AID 1259368; calls by dose curve; note: series mostly up to about 92 µM; nearly all actives have a fitted effect of over 15% in size)
In short: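 NIH/3T3-derived 3T3Gli1-Luc cells carrying a stably integrated Gli1 response element–firefly luciferase reporter were plated, left 4 hr at 37 C, then given compounds in DMSO for 24 hr. Luminescence was read 30 min after adding luciferase reagent.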

[4] = qHTS assay to identify small molecule antagonists of the sonic hedgehog signaling (Shh) pathway (AID 1259369; calls by dose curve; note: nearly all actives have a fitted effect of over 45% in size)
In short: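 NIH/3T3-derived 3T3Gli1-Luc cells with stably integrated Gli1-Luc reporter were preincubated 4hr at 37 C, then given compounds in DMSO plus Shh conditioned medium and incubated 24hr. Firefly luciferase luminescence read after 30min reagent at room temperature.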

[5] = target: Estrogen receptor beta (Homo sapiens) (UniProt Q92731); assay: qHTS assay to identify small molecule agonists of the estrogen receptor beta (ER-beta) signaling pathway (AID 1259377; active = well fitted activation curve with a large enough effect in the signal ratio in the repeat runs, not every such curve was filed as active; the % refers to the signal ratio)
In short: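 HEK293T ER-beta-UAS-bla; 2% charcoal-stripped FBS; cells pre-incubated 6 hr, compound 16 hr, 37C/5% CO2; LiveBLAzer B/G FRET substrate 2 h RT; fluorescence intensity read.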

[6] = target: Estrogen receptor beta (Homo sapiens) (UniProt Q92731); assay: qHTS assay to identify small molecule antagonists of the estrogen receptor beta (ER-beta) signaling pathway (AID 1259378; active = well fitted inhibition curve with a large enough effect in the signal ratio in the repeat runs, not every such curve was filed as active; the % refers to the signal ratio)
In short: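 Antagonist mode: compounds added to beta-lactamase reporter HEK293T ER-beta-UAS cells stimulated with E2 (1nM final), 16 hr at 37C. LiveBLAzer B/G FRET substrate, 2 hours room temperature, fluorescence read-out.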

[7] = qHTS assay to identify small molecule agonists of the androgen receptor (AR) signaling pathway in the presence of an antagonist - cell viability counter screen (AID 1259379); note: series mostly up to about 92 µM; nearly all actives have a fitted effect of over 25% in size
In short: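 MDA-kb2 human breast carcinoma cells (stable MMTV-luciferase, AR/GR responsive) were seeded 3,000 cells/well, pre-incubated 5 hr at 37C without CO2, then given 3.0uM nilutamide and compounds at 15 concentrations for 16 hr. Viability was read by CellTiter-Fluor fluorescence.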

[8] = qHTS assay to identify small molecule agonists of the estrogen receptor beta (ER-beta) signaling pathway - cell viability counter screen (AID 1259380); note: nearly all actives have a fitted effect of over 30% in size
In short: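 ER-beta-UAS-bla HEK293T cells in medium with 2% charcoal-stripped FBS were preincubated 6 hr at 37C, dosed with compound in DMSO for 16 hr, then after the bla read, CellTiter-Glo was added for 30 min at room temperature; luminescence recorded.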

[9] = target: Androgen receptor (Homo sapiens) (UniProt P10275); assay: qHTS assay to identify small molecule agonists of the androgen receptor (AR) signaling pathway in the presence of an antagonist (AID 1259381; calls by dose curve; note: nearly all actives have a fitted effect of over 15% in size)
In short: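 MDA-kb2 human breast carcinoma cells carrying an MMTV-luciferase reporter (AR- and GR-responsive) were treated with compounds at 15 concentrations plus 3.0uM final nilutamide for 16hr at 37C without CO2; luminescence was read after ONE-Glo addition.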
% is set by controls: 0 for no effect and ±100 for the full control effect.

Chain of Estrogen receptor beta (Homo sapiens) (Q92731 whole entry, looked up): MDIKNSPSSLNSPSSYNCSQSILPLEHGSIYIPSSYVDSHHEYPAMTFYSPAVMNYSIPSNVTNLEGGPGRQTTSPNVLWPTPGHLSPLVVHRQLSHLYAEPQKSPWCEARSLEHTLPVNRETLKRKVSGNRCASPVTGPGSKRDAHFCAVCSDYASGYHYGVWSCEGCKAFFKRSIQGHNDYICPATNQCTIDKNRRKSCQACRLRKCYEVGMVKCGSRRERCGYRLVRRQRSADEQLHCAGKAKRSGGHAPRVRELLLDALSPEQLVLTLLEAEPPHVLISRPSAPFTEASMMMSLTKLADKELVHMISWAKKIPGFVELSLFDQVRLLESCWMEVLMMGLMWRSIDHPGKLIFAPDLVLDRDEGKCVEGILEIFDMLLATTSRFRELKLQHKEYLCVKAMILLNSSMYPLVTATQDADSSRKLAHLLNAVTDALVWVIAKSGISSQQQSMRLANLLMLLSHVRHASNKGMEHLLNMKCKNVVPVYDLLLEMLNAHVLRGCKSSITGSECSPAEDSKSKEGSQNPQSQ
Chain of Androgen receptor (Homo sapiens) (P10275 whole entry, looked up): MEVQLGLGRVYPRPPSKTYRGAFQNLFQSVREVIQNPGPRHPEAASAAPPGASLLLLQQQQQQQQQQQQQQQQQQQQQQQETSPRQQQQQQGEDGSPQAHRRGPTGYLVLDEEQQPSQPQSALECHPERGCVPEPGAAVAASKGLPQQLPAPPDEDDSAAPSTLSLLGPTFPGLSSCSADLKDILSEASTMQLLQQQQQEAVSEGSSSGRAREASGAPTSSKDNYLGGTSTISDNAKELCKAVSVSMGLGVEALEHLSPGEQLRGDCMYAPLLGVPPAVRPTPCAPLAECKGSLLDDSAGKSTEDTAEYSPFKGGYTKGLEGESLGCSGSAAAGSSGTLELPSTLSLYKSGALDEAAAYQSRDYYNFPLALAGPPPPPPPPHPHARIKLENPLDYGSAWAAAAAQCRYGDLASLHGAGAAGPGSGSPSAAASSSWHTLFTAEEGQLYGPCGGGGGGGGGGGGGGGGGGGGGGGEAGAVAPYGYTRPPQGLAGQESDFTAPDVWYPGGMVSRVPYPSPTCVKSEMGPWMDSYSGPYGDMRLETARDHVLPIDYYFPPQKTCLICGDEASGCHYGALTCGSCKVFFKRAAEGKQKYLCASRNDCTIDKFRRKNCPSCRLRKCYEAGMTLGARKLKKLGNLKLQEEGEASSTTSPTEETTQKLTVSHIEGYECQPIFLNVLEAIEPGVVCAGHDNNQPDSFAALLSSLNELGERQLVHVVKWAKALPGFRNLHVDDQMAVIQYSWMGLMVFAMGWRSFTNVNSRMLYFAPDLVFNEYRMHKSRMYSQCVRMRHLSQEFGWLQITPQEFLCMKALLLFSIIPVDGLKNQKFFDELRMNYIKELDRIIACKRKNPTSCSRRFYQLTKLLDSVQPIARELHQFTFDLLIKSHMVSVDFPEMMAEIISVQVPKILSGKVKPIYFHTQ

CN1CCN(C(=O)C2CCCCC2)CC1
inactive: outcome [1] | outcome [2] | outcome [3] | Potency [4] | Potency [5] | outcome [6] | outcome [7] | Potency [8]

Clc1cc(Cl)c(Cl)c(Cl)c1Cl
inactive: outcome [2] | outcome [3] | Potency [4] | Potency [5] | outcome [6] | outcome [7] | Potency [8]

COc1cc(S(N)(=O)=O)cc(C(=O)O)c1OC
inactive: outcome [2] | outcome [3] | Potency [4] | outcome [6] | outcome [7] | Potency [8]

O=C1Nc2ccccc2C1=O
inactive: outcome [1] | outcome [3] | Potency [5] | outcome [6] | outcome [7]

Cc1ccc2ccccc2n1
inactive: outcome [1] | outcome [2] | outcome [3] | Potency [4] | Potency [5] | outcome [6] | outcome [7] | Potency [8]

c1coc(Cn2cccc2)c1
inactive: outcome [1] | outcome [3] | Potency [4] | Potency [5] | outcome [6] | outcome [7] | Potency [8]

CCCCN1C(=O)c2ccccc2C1=O
inactive: outcome [1] | outcome [2] | outcome [3] | Potency [4] | Potency [5] | outcome [6] | outcome [7] | Potency [8]

N=C(N)S(=O)O
inactive: outcome [1] | outcome [2] | outcome [3] | Potency [4] | outcome [7] | Potency [8]

CC(CC(=O)Cl)CC(C)(C)C (stereo unspecified)
inactive: outcome [2] | outcome [3] | Potency [4] | Potency [5] | outcome [6] | outcome [7] | Potency [8]

CCCCC(O)/C=C(C)/C=C/C=C/C(=O)N1CCCC1=O (stereo unspecified)
inactive: outcome [1] | outcome [2] | outcome [3] | Potency [4] | Potency [5] | outcome [6] | outcome [7] | Potency [8]

NC[C@H]1O[C@H](O[C@H]2[C@H](O)[C@@H](O[C@H]3O[C@H](CO)[C@@H](O)[C@H](N)[C@H]3O)[C@H](N)C[C@@H]2N)[C@H](N)[C@@H](O)[C@@H]1O
inactive: viability change, negative = cytotoxic [1] 0.901% [at 19 µM] | viability change, negative = cytotoxic [2] 3.49% [at 19 µM] | activity change [3] 0.032% [at 18.9 µM] | activity change, negative = inhibition [4] 16.7% [at 19 µM] | activity change, negative = cytotoxicity [7] -5.29% [at 19 µM] | activity change, negative = cytotoxicity [8] 2.53% [at 19 µM]

O=C(O)CCC(=O)Nc1ccc(S(=O)(=O)Nc2nccs2)cc1
inactive: outcome [3] | Potency [4] | Potency [5] | outcome [7]

CC(=O)/C=C/C=C1/C2CCC(C2)C1(C)C (stereo unspecified)
inactive: outcome [2] | outcome [3] | Potency [4] | outcome [7] | Potency [8] | outcome [9]
